# Assay results: paper PMC7862700, “An all-to-all approach to the identification of sequence-specific readers for epigenetic DNA modifications on cytosine”
# How the values were obtained:
# Experiment in all cases: DAPPL (digital affinity profiling via proximity ligation, sequencing); 10 mM Tris-HCl pH 7.5, 50 mM NaCl, 1 mM DTT, 4% glycerol, room temperature, 30 min; GST-TFs on glutathione beads, 16-mer random dsDNA library, 0.1% formaldehyde crosslink after washing; high values mean tight binding
# FLI1 = biological target: T1, FLI1 (Homo sapiens, UniProt Q01543 1-452); details: protein: recombinant; tags: N-terminal GST; dsDNA, one strand shown
# T1 sequence: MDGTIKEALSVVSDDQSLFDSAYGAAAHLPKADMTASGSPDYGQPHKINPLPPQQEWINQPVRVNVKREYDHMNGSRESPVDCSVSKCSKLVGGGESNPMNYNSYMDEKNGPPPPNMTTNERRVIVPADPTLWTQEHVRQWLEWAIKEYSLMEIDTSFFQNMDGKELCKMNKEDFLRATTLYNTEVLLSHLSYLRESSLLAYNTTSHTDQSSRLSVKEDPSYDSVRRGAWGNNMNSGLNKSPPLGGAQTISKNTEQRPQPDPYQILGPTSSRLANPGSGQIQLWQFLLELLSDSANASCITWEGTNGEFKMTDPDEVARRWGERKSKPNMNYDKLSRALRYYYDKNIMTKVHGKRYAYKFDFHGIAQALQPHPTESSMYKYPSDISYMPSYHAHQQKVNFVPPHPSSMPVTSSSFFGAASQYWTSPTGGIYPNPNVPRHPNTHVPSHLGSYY
# Summary of the method: (§1)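 Sequencing on an Illumina NextSeq500 followed washing, crosslinking with 0.1% formaldehyde, proximity ligation (BsaI/T4 ligase, 1 h, 37 °C) and PCR amplification of pools that had been incubated for 30 min at room temperature with 200 nmole of a random double-stranded 16-mer DNA library in Tris/NaCl/DTT/glycerol buffer. Each pool held DNA-barcoded human transcription factors, expressed in yeast as GST fusions and captured on glutathione beads, plus a tag-only sample. Binding signal is a hexamer's read frequency for a factor divided by its frequency in the tag-only sample.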
# ELK1 = biological target: T2, ELK1 (Homo sapiens, UniProt P19419 1-428); details: protein: recombinant; tags: N-terminal GST; dsDNA, one strand shown
# T2 sequence: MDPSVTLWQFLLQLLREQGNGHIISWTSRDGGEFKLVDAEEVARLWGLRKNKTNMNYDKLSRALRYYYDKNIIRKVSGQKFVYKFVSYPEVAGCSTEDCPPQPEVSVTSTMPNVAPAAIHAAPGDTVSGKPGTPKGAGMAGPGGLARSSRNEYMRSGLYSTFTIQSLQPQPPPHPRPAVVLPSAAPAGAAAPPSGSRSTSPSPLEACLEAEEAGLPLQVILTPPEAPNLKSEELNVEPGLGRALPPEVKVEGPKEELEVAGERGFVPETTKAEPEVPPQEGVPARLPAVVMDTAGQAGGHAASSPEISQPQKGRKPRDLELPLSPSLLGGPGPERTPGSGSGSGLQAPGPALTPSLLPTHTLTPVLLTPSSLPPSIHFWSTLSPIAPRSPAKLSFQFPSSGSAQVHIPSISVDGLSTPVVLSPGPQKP
# Summary of the method: as §1
# GABPA = biological target: T3, GABPA (Homo sapiens, UniProt Q06546 1-454); details: protein: recombinant; tags: N-terminal GST; dsDNA, one strand shown
# T3 sequence: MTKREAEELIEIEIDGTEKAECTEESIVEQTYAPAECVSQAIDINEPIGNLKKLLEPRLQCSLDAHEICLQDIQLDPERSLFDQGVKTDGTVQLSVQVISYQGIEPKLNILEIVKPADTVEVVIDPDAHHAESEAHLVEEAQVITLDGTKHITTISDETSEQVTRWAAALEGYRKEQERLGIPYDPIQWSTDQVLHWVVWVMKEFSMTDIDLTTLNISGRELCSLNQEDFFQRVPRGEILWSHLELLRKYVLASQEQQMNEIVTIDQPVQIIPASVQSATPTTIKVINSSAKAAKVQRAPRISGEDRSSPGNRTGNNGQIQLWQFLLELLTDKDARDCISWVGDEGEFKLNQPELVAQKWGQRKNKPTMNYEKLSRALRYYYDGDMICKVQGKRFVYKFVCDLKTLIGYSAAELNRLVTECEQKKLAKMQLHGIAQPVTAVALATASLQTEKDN
# Summary of the method: as §1
# ERG = biological target: T4, ERG (Homo sapiens, UniProt P11308 1-479); details: protein: recombinant; tags: N-terminal GST; dsDNA, one strand shown
# T4 sequence: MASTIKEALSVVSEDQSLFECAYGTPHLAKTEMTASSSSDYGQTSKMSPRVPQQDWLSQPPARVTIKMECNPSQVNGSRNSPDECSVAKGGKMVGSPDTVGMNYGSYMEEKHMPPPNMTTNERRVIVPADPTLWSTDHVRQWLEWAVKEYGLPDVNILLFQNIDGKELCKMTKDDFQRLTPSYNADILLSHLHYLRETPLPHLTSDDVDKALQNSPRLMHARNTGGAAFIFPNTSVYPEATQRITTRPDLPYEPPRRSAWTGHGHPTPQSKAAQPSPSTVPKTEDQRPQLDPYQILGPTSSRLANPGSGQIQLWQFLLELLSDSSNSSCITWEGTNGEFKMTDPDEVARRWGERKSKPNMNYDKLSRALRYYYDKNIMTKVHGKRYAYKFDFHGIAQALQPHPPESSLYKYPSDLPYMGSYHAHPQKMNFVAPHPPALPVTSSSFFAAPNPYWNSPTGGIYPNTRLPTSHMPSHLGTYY
# Summary of the method: as §1
# ELF1 = ELF1 (Homo sapiens, UniProt P32519 1-619); details: protein: recombinant; tags: N-terminal GST; dsDNA, one strand shown
# Chain of ELF1 (P32519 whole entry): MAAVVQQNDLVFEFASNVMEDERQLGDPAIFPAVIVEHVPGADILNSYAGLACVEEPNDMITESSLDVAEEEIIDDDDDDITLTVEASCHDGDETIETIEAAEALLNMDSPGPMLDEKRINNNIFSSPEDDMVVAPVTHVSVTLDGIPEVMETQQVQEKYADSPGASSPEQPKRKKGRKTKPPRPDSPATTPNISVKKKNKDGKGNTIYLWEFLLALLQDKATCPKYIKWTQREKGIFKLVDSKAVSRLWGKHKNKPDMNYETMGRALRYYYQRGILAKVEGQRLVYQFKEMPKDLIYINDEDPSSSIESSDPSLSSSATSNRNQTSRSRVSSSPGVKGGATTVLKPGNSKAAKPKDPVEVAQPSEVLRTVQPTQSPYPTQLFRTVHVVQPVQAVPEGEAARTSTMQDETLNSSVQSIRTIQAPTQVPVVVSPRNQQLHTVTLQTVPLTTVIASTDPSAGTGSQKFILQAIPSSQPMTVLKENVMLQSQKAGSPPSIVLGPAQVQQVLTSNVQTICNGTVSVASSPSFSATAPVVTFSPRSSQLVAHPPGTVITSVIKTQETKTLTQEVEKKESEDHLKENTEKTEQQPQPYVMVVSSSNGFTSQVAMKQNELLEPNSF
# Summary of the method: as §1
# EHF = biological target: T5, EHF (Homo sapiens, UniProt Q9NZC4 1-300); details: protein: recombinant; tags: N-terminal GST; dsDNA, one strand shown
# T5 sequence: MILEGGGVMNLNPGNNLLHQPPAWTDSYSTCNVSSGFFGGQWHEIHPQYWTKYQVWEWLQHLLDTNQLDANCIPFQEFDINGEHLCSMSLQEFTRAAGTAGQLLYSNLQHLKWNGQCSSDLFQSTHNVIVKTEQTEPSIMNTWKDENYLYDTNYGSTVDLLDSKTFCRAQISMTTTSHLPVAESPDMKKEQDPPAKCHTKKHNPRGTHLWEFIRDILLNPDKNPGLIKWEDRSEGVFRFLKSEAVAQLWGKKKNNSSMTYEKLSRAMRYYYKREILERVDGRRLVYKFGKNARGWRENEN
# Summary of the method: as §1
# SPI1 = SPI1 (Homo sapiens, UniProt P17947 1-270); details: protein: recombinant; tags: N-terminal GST; dsDNA, one strand shown
# Summary of the method: as §1
# SPIB = SPIB (Homo sapiens, UniProt Q01892 1-262); details: protein: recombinant; tags: N-terminal GST; dsDNA, one strand shown
# Chain of SPIB (Q01892 whole entry): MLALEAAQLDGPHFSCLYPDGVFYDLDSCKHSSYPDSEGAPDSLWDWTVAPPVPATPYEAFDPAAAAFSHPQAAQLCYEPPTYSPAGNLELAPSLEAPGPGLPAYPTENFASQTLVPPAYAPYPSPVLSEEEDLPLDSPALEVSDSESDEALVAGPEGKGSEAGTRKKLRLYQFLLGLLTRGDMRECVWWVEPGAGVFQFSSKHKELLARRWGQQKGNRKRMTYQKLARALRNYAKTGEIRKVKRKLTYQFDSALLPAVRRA
# Summary of the method: as §1
# ELK3 = biological target: T6, ELK3 (Homo sapiens, UniProt P41970 1-407); details: protein: recombinant; tags: N-terminal GST; dsDNA, one strand shown
# T6 sequence: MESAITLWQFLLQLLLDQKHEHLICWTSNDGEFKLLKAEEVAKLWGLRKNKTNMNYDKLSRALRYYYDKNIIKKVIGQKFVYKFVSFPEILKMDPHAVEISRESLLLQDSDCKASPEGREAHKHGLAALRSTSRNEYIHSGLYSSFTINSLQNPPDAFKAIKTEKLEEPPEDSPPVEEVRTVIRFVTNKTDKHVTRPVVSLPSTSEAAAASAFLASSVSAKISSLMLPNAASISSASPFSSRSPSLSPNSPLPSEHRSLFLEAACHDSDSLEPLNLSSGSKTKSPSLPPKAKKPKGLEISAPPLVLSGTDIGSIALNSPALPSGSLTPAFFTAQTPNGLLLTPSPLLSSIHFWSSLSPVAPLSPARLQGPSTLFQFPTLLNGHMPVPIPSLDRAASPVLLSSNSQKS
# Summary of the method: as §1
# FEV = biological target: T7, FEV (Homo sapiens, UniProt Q99581 1-238); details: protein: recombinant; tags: N-terminal GST; dsDNA, one strand shown
# T7 sequence: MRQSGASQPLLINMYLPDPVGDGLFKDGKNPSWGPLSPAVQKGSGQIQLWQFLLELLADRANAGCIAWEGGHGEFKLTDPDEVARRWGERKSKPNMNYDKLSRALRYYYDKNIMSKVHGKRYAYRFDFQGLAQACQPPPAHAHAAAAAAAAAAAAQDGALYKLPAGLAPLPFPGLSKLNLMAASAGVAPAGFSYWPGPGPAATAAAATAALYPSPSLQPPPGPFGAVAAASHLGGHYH
# Summary of the method: as §1
# ETV5 = ETV5 (Homo sapiens, UniProt P41161 1-510); details: protein: recombinant; tags: N-terminal GST; dsDNA, one strand shown
# Chain of ETV5 (P41161 whole entry): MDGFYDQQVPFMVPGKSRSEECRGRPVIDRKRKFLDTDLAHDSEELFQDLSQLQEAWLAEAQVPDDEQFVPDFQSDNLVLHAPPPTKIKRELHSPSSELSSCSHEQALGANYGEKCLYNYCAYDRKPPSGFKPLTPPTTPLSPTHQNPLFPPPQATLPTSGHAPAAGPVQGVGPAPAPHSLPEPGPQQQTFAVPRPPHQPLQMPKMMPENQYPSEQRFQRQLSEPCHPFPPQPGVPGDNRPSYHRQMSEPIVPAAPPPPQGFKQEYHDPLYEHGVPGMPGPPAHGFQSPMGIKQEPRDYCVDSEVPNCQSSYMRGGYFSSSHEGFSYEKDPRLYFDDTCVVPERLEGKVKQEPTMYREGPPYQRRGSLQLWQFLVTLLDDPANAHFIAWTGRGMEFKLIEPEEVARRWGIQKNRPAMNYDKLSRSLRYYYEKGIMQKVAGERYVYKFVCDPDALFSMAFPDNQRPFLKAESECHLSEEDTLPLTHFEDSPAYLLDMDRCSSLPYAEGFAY
# Summary of the method: as §1
# HSF1 = HSF1 (Homo sapiens, UniProt Q00613 1-529); details: protein: recombinant; tags: N-terminal GST; chain copies: 3; dsDNA, one strand shown
# Chain of HSF1 (Q00613 whole entry): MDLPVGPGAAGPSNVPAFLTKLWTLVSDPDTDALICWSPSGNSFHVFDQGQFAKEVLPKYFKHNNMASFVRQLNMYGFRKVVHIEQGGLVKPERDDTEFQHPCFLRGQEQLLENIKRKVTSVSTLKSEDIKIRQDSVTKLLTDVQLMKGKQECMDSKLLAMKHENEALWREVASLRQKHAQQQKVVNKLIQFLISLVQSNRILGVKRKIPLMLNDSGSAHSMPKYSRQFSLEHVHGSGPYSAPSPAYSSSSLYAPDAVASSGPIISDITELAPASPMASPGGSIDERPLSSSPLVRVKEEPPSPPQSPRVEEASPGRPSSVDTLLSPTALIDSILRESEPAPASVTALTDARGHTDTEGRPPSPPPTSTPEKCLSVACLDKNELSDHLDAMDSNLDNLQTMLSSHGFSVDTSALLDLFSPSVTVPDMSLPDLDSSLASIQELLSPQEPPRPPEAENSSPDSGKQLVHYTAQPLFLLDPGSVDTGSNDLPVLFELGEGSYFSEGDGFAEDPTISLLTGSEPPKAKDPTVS
# Summary of the method: as §1
# SPIC = biological target: T8, SPIC (Homo sapiens, UniProt Q8N5J4 1-248); details: protein: recombinant; tags: N-terminal GST; dsDNA, one strand shown
# T8 sequence: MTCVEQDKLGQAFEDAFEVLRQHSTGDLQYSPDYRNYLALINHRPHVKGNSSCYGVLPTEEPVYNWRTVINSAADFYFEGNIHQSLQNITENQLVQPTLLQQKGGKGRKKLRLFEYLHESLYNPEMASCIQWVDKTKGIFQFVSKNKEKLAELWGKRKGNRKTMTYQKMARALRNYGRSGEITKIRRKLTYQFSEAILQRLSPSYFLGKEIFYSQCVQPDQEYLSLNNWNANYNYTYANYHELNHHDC
# Summary of the method: as §1
# ELF4 = ELF4 (Homo sapiens, UniProt Q99607 1-663); details: protein: recombinant; tags: N-terminal GST; dsDNA, one strand shown
# Chain of ELF4 (Q99607 whole entry): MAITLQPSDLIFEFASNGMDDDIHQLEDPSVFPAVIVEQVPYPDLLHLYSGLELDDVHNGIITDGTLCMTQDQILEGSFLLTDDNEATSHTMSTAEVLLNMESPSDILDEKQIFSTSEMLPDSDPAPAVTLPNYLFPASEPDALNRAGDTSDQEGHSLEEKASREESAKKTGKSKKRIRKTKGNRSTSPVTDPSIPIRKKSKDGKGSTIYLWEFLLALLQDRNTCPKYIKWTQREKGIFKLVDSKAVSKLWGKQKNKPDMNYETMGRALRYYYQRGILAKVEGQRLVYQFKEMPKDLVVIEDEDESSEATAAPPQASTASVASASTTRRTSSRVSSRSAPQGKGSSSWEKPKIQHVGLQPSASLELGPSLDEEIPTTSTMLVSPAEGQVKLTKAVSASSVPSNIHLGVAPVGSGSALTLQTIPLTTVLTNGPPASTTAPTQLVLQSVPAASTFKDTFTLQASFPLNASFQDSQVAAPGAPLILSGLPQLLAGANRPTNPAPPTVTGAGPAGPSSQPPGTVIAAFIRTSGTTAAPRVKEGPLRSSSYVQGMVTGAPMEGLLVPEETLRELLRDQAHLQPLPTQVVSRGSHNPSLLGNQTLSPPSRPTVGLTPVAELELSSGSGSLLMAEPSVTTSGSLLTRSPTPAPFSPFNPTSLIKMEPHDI
# Summary of the method: as §1
# ELK4 = biological target: T9, ELK4 (Homo sapiens, UniProt P28324-2 1-405); details: protein: recombinant; tags: N-terminal GST; dsDNA, one strand shown
# T9 sequence: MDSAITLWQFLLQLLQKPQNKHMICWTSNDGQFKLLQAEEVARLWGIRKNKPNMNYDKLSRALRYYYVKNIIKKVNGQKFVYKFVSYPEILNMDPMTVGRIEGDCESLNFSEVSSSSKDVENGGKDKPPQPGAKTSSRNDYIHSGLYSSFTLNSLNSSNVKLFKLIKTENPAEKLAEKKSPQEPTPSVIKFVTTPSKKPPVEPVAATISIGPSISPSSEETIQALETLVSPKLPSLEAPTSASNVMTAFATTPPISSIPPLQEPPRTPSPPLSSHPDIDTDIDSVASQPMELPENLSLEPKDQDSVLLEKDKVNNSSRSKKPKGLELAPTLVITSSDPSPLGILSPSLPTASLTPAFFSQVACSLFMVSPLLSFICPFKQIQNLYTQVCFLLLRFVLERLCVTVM
# Summary of the method: as §1
# ETV2 = biological target: T10, ETV2 (Homo sapiens, UniProt O00321 1-342); details: protein: recombinant; tags: N-terminal GST; dsDNA, one strand shown
# T10 sequence: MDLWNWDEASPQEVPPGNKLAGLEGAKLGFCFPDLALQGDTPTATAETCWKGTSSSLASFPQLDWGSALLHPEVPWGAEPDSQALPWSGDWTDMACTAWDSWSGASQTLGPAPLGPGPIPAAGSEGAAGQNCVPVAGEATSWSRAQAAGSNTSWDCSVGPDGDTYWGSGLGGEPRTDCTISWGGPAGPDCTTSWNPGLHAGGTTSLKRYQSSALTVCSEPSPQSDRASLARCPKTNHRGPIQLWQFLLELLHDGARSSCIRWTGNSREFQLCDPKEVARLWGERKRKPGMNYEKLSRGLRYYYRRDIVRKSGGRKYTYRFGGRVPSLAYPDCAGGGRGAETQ
# Summary of the method: as §1
# ELF3 = biological target: T11, ELF3 (Homo sapiens, UniProt P78545 1-371); details: protein: recombinant; tags: N-terminal GST; dsDNA, one strand shown
# T11 sequence: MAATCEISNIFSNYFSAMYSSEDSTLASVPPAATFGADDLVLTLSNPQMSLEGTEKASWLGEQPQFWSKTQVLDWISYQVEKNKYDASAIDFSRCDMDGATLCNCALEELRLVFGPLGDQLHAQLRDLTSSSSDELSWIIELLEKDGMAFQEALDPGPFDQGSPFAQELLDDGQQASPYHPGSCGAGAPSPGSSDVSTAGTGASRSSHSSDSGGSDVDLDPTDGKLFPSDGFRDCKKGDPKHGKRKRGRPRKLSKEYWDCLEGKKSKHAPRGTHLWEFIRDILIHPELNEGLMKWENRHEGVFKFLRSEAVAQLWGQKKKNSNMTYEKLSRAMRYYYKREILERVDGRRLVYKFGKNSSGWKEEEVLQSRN
# Summary of the method: as §1
# CRX = CRX (Homo sapiens, UniProt O43186 1-299); details: protein: recombinant; tags: N-terminal GST; dsDNA, one strand shown
# Chain of CRX (O43186 whole entry): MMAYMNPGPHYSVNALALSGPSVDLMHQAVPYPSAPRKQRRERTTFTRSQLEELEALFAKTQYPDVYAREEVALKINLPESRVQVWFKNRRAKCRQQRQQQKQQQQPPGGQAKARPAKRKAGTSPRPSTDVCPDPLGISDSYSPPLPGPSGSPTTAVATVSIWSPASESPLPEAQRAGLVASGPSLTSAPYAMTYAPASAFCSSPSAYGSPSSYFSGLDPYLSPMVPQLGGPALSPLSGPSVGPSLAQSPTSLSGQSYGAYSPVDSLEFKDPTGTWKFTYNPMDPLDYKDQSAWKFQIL
# Summary of the method: as §1
# ETV1 = ETV1 (Homo sapiens, UniProt P50549 1-477); details: protein: recombinant; tags: N-terminal GST; dsDNA, one strand shown
# Chain of ETV1 (P50549 whole entry): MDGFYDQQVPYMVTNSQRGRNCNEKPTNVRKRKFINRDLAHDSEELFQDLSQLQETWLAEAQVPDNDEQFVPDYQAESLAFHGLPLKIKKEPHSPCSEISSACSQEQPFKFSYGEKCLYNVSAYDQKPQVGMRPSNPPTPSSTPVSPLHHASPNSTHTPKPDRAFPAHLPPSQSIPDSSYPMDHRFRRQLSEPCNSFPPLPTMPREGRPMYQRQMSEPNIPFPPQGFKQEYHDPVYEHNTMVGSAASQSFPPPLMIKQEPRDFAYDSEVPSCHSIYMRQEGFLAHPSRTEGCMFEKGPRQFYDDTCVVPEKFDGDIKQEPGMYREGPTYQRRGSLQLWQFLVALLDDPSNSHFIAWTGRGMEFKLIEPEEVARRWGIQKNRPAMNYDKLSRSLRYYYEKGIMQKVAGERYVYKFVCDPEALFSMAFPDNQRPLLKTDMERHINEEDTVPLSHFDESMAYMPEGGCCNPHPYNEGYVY
# Summary of the method: as §1
sequence,measurement,setting,value
TTCCCG,binding signal,FLI1,"1.8 fold enrichment (6-mer frequency, TF over GST control)"
same,binding signal,ELK1,"1.73 fold enrichment (6-mer frequency, TF over GST control)"
same,binding signal,GABPA,"1.93 fold enrichment (6-mer frequency, TF over GST control)"
same,binding signal,ERG,"2.03 fold enrichment (6-mer frequency, TF over GST control)"
same,binding signal,ELF1,"1.82 fold enrichment (6-mer frequency, TF over GST control)"
same,binding signal,EHF,"1.98 fold enrichment (6-mer frequency, TF over GST control)"
same,binding signal,SPI1,"2.02 fold enrichment (6-mer frequency, TF over GST control)"
same,binding signal,SPIB,"2.17 fold enrichment (6-mer frequency, TF over GST control)"
same,binding signal,ELK3,"1.78 fold enrichment (6-mer frequency, TF over GST control)"
same,binding signal,FEV,"1.85 fold enrichment (6-mer frequency, TF over GST control)"
same,binding signal,ETV5,"2.08 fold enrichment (6-mer frequency, TF over GST control)"
same,binding signal,HSF1,"2.46 fold enrichment (6-mer frequency, TF over GST control)"
same,binding signal,SPIC,"1.91 fold enrichment (6-mer frequency, TF over GST control)"
same,binding signal,ELF4,"1.73 fold enrichment (6-mer frequency, TF over GST control)"
same,binding signal,ELK4,"1.69 fold enrichment (6-mer frequency, TF over GST control)"
same,binding signal,ETV2,"1.87 fold enrichment (6-mer frequency, TF over GST control)"
same,binding signal,ELF3,"1.64 fold enrichment (6-mer frequency, TF over GST control)"
same,binding signal,CRX,"1.7 fold enrichment (6-mer frequency, TF over GST control)"
same,binding signal,ETV1,"1.88 fold enrichment (6-mer frequency, TF over GST control)"
